Test results published in PubChem BioAssay AID1159580 (chemical genetic matrix, 2015).
Several values for one entry are separate records, joined by “and”; a condition that tells them apart may be missing. Equal entries are not always repeated. The whole screen tested about 5,500 compounds, of which about 2,000 (36%) were called active. Inconclusive results (about 18%) are left out. Rule as the data show it: active = normalized growth mostly below about 0.91 (no sharp cut-off); inconclusive = no clear call, values can overlap the other calls; inactive = mostly above about 0.92. The list shows a part of the results.

Assay: chemical genetic growth profiling, strain panel (AID 1159580);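 also: tested at 20 µM; growth read once vehicle control cultures reached saturation at 30 °C; 1 = growth at the plate median or of vehicle wells; lower values mean less growth of the strain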
Conditions: S. cerevisiae deletion strains, growth OD

Measured: normalized growth

CN[C@H](CC(=O)O)C(=O)O
inactive: locus YAL013W, strain DEP1, active compounds read low 0.983 | locus YAL021C, strain ccr4, active compounds read low 0.988 | locus YAL026C, strain drs2, active compounds read low 1.02 | locus YAL030W, strain snc1, active compounds read low 1.01 | locus YBL061C, strain skt5, active compounds read low 1.02 | locus YBR009C, strain hhf1, active compounds read low 1.01 | locus YBR021W, strain FUR4, active compounds read low 1.02 | locus YBR023C, strain chs3, active compounds read low 1.03 | locus YBR171W, strain sec66, active compounds read low 1.01 | locus YBR229C, strain ROT2, active compounds read low 0.998 | locus YBR231C, strain swc5, active compounds read low 1.02 | locus YBR279W, strain paf1, active compounds read low 1.01 | locus YCL011C, strain gbp2, active compounds read low 1.03 | locus YCL016C, strain dcc1, active compounds read low 1.02 | locus YCL029C, strain bik1, active compounds read low 0.985 | locus YCL061C, strain MRC1, active compounds read low 1 | locus YCL069W, strain vba3, active compounds read low 1.01 | locus YCR088W, strain abp1, active compounds read low 1.02 | locus YDL005C, strain med2, active compounds read low 1.03 | locus YDL035C, strain GPR1, active compounds read low 0.989 | locus YDL040C, strain nat1, active compounds read low 1.02 | locus YDL074C, strain BRE1, active compounds read low 1.04 | locus YDL101C, strain DUN1, active compounds read low 0.995 | locus YDL134C, strain PPH21, active compounds read low 0.987 | locus YDL185W, strain tfp1, active compounds read low 0.968 | locus YDL192W, strain arf1, active compounds read low 0.967 | locus YDR001C, strain nth1, active compounds read low 1.03 | locus YDR069C, strain doa4, active compounds read low 1.02 | locus YDR101C, strain arx1, active compounds read low 1.03 | locus YDR137W, strain rgp1, active compounds read low 0.967 | locus YDR159W, strain sac3, active compounds read low 1.03 | locus YDR162C, strain NBP2, active compounds read low 0.964 | locus YDR195W, strain ref2 1.05 | locus YDR297W, strain sur2, active compounds read low 1.02 | locus YDR318W, strain mcm21, active compounds read low 0.98 | locus YDR334W, strain swr1, active compounds read low 1.01 | locus YDR335W, strain msn5, active compounds read low 1.01 | locus YDR388W, active compounds read low 0.972 | locus YDR392W, strain spt3, active compounds read low 0.969 | locus YDR502C, strain sam2, active compounds read low 0.989 | locus YEL003W, strain gim4, active compounds read low 1.01 | locus YEL037C, strain rad23, active compounds read low 1.02 | locus YEL061C, strain CIN8 (second series), active compounds read low 1.03 | locus YEL061C, strain CIN8, active compounds read low 0.994 | locus YER015W, strain faa2, active compounds read low 1.02 | locus YER016W, strain bim1, active compounds read low 1.02 | locus YER110C, active compounds read low 0.945 | locus YER111C, strain swi4, active compounds read low 1.02 | locus YER155C, strain BEM2 (second series), active compounds read low 1.06 | locus YER155C, strain BEM2, active compounds read low 1 | locus YER167W, strain BCK2, active compounds read low 0.998 | locus YFR010W, strain ubp6, active compounds read low 1.03 | locus YGL078C, strain dbp3, active compounds read low 0.975 | locus YGL086W, strain mad1, active compounds read low 1.02 | locus YGL167C, strain pmr1, active compounds read low 1.01 | locus YGL173C, strain kem1, active compounds read low 1.01 | locus YGL227W, strain vid30, active compounds read low 1.03 | locus YGL240W, strain doc1, active compounds read low 1.04 | locus YGL248W, strain PDE1, active compounds read low 0.996 | locus YGL253W, strain hxk2, active compounds read low 1.02 | locus YGR135W, strain pre9, active compounds read low 0.923 | locus YGR252W, strain gcn5, active compounds read low 0.979 | locus YHR013C, strain ard1, active compounds read low 1.04 | locus YHR027C, strain rpn1, active compounds read low 1.02 | locus YHR030C, strain SLT2, active compounds read low 0.991 and 1.03 | locus YHR079C, strain IRE1 (second series), active compounds read low 0.992 | locus YHR079C, strain IRE1, active compounds read low 1.04 | locus YHR094C, strain hxt1, active compounds read low 0.981 | locus YHR129C, strain ARP1, active compounds read low 0.995 | locus YHR142W, strain chs7, active compounds read low 1.03 | locus YHR200W, strain rpn10, active compounds read low 0.98 | locus YIL066C, strain RNR3, active compounds read low 1 | locus YIL073C, strain SPO22, active compounds read low 0.913 | locus YIL125W, strain kgd1, active compounds read low 1 | locus YIR030C, strain dcg1, active compounds read low 0.983 | locus YJL092W, strain hpr5, active compounds read low 1.01 | locus YJL095W, strain BCK1 (second series), active compounds read low 1.02 | locus YJL095W, strain BCK1, active compounds read low 1.01 and 1.06 | locus YJL115W, strain asf1, active compounds read low 1.03 | locus YJL129C, strain trk1, active compounds read low 1.09 | locus YJL134W, strain LCB3, active compounds read low 0.993 | locus YJL154C, strain vps35, active compounds read low 1.02 | locus YJL164C, strain tpk1, active compounds read low 0.998 | locus YJL166W, strain qcr8, active compounds read low 1.03 | locus YJL168C, strain set2, active compounds read low 0.98 | locus YJL187C, strain SWE1 (second series), active compounds read low 1 | locus YJL187C, strain SWE1, active compounds read low 1.01 | locus YJR043C, strain POL32, active compounds read low 1
